Peg3 prom inh – Peg3 promoter-driven luciferase inhibitors, primary screen, cell-based, HeLa, luciferase luminescence; inhibition, % at 20 µM; HeLa PEG-Prom luciferase reporter, overnight; AID 588405, 2011; 1.7% of 360,000 active;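 active = inhibition of at least 50% at 20 µM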
MITF TRPM1 inh – inhibitors of MITF-dependent TRPM1 promoter reporter, primary screen, cell-based, SK-MEL-5, single point, luciferase. SK-MEL-5 TRPM1 promoter luciferase, 24 h. inhibition, % at 12.5 µM. 0.83% of 330,000 active;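 active = mean inhibition across replicates of 60% or more, whatever share of single replicates reaches that level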
EBV LMP1 NFkB – EBV LMP1-driven NF-kappaB luciferase reporter inhibitors, primary screen, cell-based, luminescence, single point. 0.69% of 350,000 active. inhibition, % at 12.5 µM. LMP1-induced NF-kappaB luciferase reporter cells. AID 504558, 2011; in the data active = inhibition above about 41%;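 note: 0% = neutral control wells and 100% = reference inhibitor control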
Shn3 inh set2 – reduction of Shn3 3'UTR firefly luciferase signal, primary screen, Schnurri-3 inhibitor project, cell-based, Clone20 osteoblasts, set 2 | inhibition, % at 12.5 µM | 0.52% of 360,000 active | Clone20 osteoblast Shn3 3'UTR firefly luciferase, 24 h;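 active = mean inhibition of at least 75% with every replicate also reaching 75%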;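 note: 0% = median of neutral control wells and 100% = pilot-screen positive control compound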
TROY signal inh – inhibitors of TROY-driven NF-kB signaling, primary screen, Q293 LMP1-TROYcd cells, NF-kB luciferase, uHTS | Q293 LMP1-TROYcd NF-kB luciferase reporter, 4 h | inhibition, % at 10 µM | 0.98% of 360,000 active;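 active = compounds whose plate-normalised and pattern-corrected inhibition of the luciferase reporter signal at the single screening dose is 50% or more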
TWEAK-Fn14 inh – inhibitors of TWEAK-Fn14 signaling, primary screen, luciferase reporter cells, uHTS. TWEAK-stimulated Fn14 reporter cells, luciferase luminescence, 8 h. inhibition, % at 10 µM. 2% of 360,000 active. AID 1159606, 2016; in the data active = inhibition above about 50%
* hit, by the source's call; i = inactive; nt = no result given; ! = not active in a repeat. Hits are enriched below; roughly 4.1% of the tested compounds scored in any of these assays.

SMILES	Peg3 prom inh	MITF TRPM1 inh	EBV LMP1 NFkB	Shn3 inh set2	TROY signal inh	TWEAK-Fn14 inh
Cc1ncc(CO)c2cc(C(=O)Nc3cccc(F)c3)c(=Nc3cccc(C(N)=O)c3)oc12	-21.1	9.1	-2.4	-15.2	13.2	0.4
COc1ccc(N(S(=O)(=O)c2ccccc2)S(=O)(=O)c2ccccc2)c(N)c1	12.0	27.5	-19.2	-10.4	8.3	29.8
Cc1nc2nc(CNC(=O)OC(C)(C)C)nn2c(C)c1CCC(=O)Nc1ccc2c(c1)OCO2	-46.9	5.2	-18.6	-29.7	-17.9	-13.2
COc1ccc2cc(C#N)c(N3CCN(C(=O)c4ccccc4C)CC3)nc2c1	20.0	-7.5	5.6	13.7	19.4	-3.4
COc1ccc(N2CCN(C(=O)c3[nH]c4ccc(OC)cc4c3C)CC2)cc1	16.9	7.8	3.0	2.9	6.0	12.2
Cc1cccc(OCC(=O)NC(=S)N2CCCc3ccccc32)c1	-68.2	-10.0	9.1	9.5	39.5	56.3*
COc1ccc(-c2noc(CCCC(=O)N3CCN(c4cc(C)ccc4C)CC3)n2)cc1	-282.8	-62.7	-25.0	-49.9	12.8	-3.3
COc1ccc(OC)c(/C=C/C(=O)N2C(=O)c3cccc(N)c3C2=O)c1	63.6*	54.7	-31.8	91.8*	-6.6	100.4*
COc1ccccc1-c1noc(CCCC(=O)NC2CCCC2)n1	-6.6	14.0	-5.4	-0.2	12.1	2.4
COc1ccc(/C=N/Nc2nnc(-c3ncc[nH]3)c3ccccc23)cc1	-35.6	-55.7	-18.2	-75.7	2.1	-3.6
Cc1cc(C)c(-c2c(O)c3cccc4c3n(c2=O)CCC4)c(C)c1	4.3	13.6	-1.1	-1.7	3.1	55.6*
COc1cc2c3nnc(-c4ccc(F)cc4)c-3cn(Cc3ccc(C)cc3)c2cc1OC	65.6*	85.5*	-39.9	18.1	-17.6	i
c1ccc(-c2cn3c4c(sc3n2)CCCC4)cc1	52.7*!	-3.6	50.2*	8.6	72.2*	89.2*
OC(c1cccc(F)c1)c1ncc(-c2ccc(Oc3ccccc3)cc2)[nH]1 (centres undefined)	-34.0	nt	nt	-36.8	26.1	-2.4
O=C(CN(C(=O)c1csnn1)c1cccc(C(F)(F)F)c1)NCc1ccc(F)cc1	12.8	-2.9	-5.9	-9.5	-6.1	21.8
COc1ccc(CC(NC(C)=O)C(=O)NC2CCN(C(=O)c3cc(OC)c(OC)c(OC)c3)CC2)cc1 (centres undefined)	-1.4	11.5	2.5	5.6	-9.1	16.1
CCOC(=O)Oc1c(OC)cc(C(=O)O[C@@H]2C[C@@H]3CN4CCc5c([nH]c6cc(OC)ccc56)[C@H]4C[C@@H]3[C@H](C(=O)OC)[C@H]2OC)cc1OC	25.6	33.5	45.8*	93.0*	22.0	49.5
O=C(/C=C/c1cccnc1)/C=C/c1cccnc1	109.0*	96.4*	-45.7	94.4*	72.1*	100.8*
CN(C)S(=O)(=O)c1cccc(NC(=O)c2cncc(Br)c2)c1	-5.6	-13.3	15.2	-29.0	7.3	4.5
CNC(=O)c1sc(N2N=C3/C(=C\c4ccccc4)CCCC3C2c2ccccc2)nc1C (centres undefined)	35.6	9.8	11.0	32.6	48.1	83.6*
Cc1cc(CC(C)C)n(-c2nc3ccccc3c(=O)n2OCC(N)=O)n1	-118.6	-20.9	-19.9	-27.2	52.8*	32.2
Cc1ccc(S(=O)(=O)N2CCC(C(=O)N3CCN(c4ccccn4)CC3)CC2)cc1	21.7	3.3	0.4	-6.2	-2.9	75.5*
COc1ccc(N2C(=O)c3ccccc3NC2(C)C)cc1	-101.5	-52.7	41.8*	-29.2	-66.1	-12.2
Cc1ccc(OCCC(=O)OC(C)C(=O)Nc2ccc(Cl)cn2)cc1 (centres undefined)	0.8	-8.5	-2.8	-14.5	-4.4	8.2
COc1ccc(N2C(=O)C(=O)/C(=C(/O)c3ccc(C)cc3)C2c2cccnc2)cc1 (centres undefined)	-10.9	-7.1	43.6*	-29.0	-44.1	-5.8
O=C(/C=C/c1cccc(F)c1)c1ccc(N2CCOCC2)cc1	-156.1	-35.9	-7.5	-47.3	-3.2	27.9
C/C(=N\N=C\c1ccc(N(C)C)cc1)c1cccc([N+](=O)[O-])c1	-221.5	-31.4	-4.2	-28.2	-16.8	-10.7
Cc1ccc(OCC(=O)N/N=C\c2ccc(C)o2)c([N+](=O)[O-])c1	-2.0	-7.3	-4.2	-3.6	-32.3	-25.9
COc1ccc(CCNc2ncnc3sccc23)cc1OC	-10.8	23.2	8.8	90.6*	37.8	50.1*

Screening data as filed in PubChem.
